ChEMBL document CHEMBL1961873, “Compounds: GSK PKIS; Assays: Nanosyn kinase panel” (2012)

Key:
[1] = molecular target: Rho-associated protein kinase 1 (Homo sapiens) (UniProt Q13464); conditions: at 1 µM;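 further: reported values are mean percent inhibition of ROCK1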
[2] = molecular target: Rho-associated protein kinase 2 (Homo sapiens) (UniProt O75116); conditions: at 0.1 µM
[3] = molecular target: Rho-associated protein kinase 2 (Homo sapiens) (UniProt O75116); conditions: at 1 µM
[4] = molecular target: Ribosomal protein S6 kinase alpha-1 (Homo sapiens) (UniProt Q15418); conditions: at 0.1 µM
Sequence of Ribosomal protein S6 kinase alpha-1 (Homo sapiens) (Q15418 whole entry): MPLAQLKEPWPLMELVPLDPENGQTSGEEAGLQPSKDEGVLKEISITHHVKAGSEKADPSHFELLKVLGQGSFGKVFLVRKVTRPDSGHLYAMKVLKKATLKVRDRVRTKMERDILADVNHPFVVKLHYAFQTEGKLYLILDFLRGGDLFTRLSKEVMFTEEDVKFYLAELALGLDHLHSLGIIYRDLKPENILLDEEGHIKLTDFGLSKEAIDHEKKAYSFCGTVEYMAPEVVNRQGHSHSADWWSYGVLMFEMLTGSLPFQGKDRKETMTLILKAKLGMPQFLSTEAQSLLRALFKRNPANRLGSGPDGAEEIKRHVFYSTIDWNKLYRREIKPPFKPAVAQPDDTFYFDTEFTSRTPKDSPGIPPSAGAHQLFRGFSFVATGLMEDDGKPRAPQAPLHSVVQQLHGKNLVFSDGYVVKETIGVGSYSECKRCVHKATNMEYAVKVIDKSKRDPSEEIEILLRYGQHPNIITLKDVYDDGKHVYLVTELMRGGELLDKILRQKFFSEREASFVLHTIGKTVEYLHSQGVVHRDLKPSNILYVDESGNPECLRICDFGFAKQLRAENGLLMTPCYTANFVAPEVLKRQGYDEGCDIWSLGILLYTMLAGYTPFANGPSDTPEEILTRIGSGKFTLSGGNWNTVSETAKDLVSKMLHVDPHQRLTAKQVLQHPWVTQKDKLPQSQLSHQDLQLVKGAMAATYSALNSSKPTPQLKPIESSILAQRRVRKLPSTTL

[5] = molecular target: Ribosomal protein S6 kinase alpha-1 (Homo sapiens) (UniProt Q15418); conditions: at 1 µM
[6] = molecular target: Ribosomal protein S6 kinase alpha-3 (Homo sapiens) (UniProt P51812); conditions: at 0.1 µM
Sequence of Ribosomal protein S6 kinase alpha-3 (Homo sapiens) (P51812 whole entry): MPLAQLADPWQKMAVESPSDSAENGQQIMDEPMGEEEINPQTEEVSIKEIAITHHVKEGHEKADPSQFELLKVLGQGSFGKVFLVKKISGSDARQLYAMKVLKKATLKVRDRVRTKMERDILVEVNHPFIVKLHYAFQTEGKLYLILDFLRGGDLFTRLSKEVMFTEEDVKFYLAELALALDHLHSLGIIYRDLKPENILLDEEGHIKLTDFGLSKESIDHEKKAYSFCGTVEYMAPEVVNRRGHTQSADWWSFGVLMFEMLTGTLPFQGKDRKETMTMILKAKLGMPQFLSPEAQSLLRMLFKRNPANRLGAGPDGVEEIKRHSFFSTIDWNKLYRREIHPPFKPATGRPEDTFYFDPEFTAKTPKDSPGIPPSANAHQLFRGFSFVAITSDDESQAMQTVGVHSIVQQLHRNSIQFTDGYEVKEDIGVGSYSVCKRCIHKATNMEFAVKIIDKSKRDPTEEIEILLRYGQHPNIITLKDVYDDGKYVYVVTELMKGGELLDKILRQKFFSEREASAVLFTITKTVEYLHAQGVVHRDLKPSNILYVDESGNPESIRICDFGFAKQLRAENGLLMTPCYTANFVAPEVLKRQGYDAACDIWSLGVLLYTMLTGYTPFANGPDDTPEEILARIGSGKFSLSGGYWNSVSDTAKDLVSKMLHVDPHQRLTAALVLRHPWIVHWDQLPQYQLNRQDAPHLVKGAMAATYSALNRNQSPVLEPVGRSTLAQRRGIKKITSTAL

[7] = molecular target: Ribosomal protein S6 kinase alpha-3 (Homo sapiens) (UniProt P51812); conditions: at 1 µM
[8] = molecular target: Ribosomal protein S6 kinase alpha-2 (Homo sapiens) (UniProt Q15349); conditions: at 0.1 µM
Sequence of Ribosomal protein S6 kinase alpha-2 (Homo sapiens) (Q15349 whole entry): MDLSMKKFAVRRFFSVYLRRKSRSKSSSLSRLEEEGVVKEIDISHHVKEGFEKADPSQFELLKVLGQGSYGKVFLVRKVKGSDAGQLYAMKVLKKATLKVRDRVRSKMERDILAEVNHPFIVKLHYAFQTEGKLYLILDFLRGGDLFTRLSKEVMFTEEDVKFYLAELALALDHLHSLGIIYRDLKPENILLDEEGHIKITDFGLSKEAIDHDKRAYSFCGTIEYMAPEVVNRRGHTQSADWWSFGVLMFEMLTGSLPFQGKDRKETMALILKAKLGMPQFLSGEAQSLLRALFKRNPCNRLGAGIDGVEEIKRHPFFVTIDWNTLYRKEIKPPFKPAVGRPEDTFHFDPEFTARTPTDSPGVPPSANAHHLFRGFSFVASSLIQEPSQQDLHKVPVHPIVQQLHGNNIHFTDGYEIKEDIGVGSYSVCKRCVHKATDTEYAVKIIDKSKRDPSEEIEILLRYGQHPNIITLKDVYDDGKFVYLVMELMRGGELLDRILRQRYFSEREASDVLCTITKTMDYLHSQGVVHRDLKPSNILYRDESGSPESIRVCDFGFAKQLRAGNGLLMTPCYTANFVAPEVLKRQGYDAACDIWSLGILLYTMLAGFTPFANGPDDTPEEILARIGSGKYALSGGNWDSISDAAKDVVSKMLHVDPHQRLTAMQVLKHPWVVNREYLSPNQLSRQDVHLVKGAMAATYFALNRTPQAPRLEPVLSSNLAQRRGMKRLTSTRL

[9] = molecular target: Ribosomal protein S6 kinase alpha-2 (Homo sapiens) (UniProt Q15349); conditions: at 1 µM
[10] = molecular target: Ribosomal protein S6 kinase alpha-6 (Homo sapiens) (UniProt Q9UK32); conditions: at 0.1 µM
Sequence of Ribosomal protein S6 kinase alpha-6 (Homo sapiens) (Q9UK32 whole entry): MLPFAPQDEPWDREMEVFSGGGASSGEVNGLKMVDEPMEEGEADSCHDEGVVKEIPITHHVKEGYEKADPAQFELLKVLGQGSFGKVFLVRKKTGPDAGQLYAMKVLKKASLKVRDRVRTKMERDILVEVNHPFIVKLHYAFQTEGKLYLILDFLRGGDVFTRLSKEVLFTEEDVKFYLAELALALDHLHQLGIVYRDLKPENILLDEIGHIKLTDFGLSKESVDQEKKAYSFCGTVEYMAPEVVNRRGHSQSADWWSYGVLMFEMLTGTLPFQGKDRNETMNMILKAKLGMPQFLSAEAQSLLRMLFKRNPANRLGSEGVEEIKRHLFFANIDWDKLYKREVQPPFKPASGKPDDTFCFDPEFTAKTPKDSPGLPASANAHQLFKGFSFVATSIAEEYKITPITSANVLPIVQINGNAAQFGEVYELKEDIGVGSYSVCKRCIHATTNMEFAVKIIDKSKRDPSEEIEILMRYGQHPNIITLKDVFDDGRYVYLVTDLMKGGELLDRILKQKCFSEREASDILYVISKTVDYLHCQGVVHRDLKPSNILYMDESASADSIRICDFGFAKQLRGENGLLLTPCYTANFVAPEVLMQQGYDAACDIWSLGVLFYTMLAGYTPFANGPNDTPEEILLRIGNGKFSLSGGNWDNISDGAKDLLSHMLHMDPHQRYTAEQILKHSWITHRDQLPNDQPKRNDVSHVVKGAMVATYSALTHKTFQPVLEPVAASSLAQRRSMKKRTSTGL

[11] = molecular target: Ribosomal protein S6 kinase alpha-6 (Homo sapiens) (UniProt Q9UK32); conditions: at 1 µM
[12] = molecular target: T1, Serine/threonine-protein kinase Sgk1 (Homo sapiens) (UniProt O00141); conditions: at 0.1 µM
T1 sequence (whole entry): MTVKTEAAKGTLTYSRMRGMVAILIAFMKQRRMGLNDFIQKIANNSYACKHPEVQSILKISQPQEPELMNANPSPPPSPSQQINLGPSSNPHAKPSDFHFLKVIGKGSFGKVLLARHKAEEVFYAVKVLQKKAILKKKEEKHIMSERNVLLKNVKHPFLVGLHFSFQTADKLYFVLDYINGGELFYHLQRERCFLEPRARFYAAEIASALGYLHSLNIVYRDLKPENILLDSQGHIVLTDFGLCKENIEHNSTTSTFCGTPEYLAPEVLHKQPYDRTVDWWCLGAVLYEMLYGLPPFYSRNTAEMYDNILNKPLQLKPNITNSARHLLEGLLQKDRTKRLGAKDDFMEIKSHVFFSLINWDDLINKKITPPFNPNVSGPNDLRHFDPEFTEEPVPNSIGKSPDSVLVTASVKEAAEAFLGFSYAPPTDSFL

[13] = molecular target: T1, Serine/threonine-protein kinase Sgk1 (Homo sapiens); conditions: at 1 µM
[14] = molecular target: T2, Serine/threonine-protein kinase Sgk2 (Homo sapiens) (UniProt Q9HBY8); conditions: at 0.1 µM
T2 sequence (whole entry): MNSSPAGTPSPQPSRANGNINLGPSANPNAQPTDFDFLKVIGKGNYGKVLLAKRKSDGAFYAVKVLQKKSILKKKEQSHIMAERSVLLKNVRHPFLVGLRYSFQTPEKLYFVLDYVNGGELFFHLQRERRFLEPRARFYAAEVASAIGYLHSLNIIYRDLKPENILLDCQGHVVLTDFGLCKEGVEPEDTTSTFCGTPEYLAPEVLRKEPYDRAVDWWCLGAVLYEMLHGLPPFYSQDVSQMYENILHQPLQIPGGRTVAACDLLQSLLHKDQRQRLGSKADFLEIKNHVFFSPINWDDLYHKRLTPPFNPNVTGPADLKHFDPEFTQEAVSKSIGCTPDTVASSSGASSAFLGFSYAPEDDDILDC

[15] = molecular target: T2, Serine/threonine-protein kinase Sgk2 (Homo sapiens); conditions: at 1 µM
[16] = molecular target: T3, Serine/threonine-protein kinase Sgk3 (Homo sapiens) (UniProt Q96BR1); conditions: at 0.1 µM
T3 sequence (whole entry): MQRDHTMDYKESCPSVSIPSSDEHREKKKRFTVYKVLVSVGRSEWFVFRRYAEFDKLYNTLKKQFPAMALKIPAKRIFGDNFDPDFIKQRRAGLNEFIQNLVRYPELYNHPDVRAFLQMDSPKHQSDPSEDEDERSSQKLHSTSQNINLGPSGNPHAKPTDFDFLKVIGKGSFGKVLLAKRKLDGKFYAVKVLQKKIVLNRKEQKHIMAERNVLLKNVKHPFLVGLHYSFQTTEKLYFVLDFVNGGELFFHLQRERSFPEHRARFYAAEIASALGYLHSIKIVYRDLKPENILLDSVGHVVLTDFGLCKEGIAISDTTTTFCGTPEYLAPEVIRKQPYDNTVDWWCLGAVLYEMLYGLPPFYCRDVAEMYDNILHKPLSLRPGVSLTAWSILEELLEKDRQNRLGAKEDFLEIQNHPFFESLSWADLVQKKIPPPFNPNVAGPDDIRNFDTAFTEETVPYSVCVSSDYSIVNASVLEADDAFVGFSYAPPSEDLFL

[17] = molecular target: T3, Serine/threonine-protein kinase Sgk3 (Homo sapiens); conditions: at 1 µM
[18] = molecular target: 5'-AMP-activated protein kinase catalytic subunit alpha-1 (Homo sapiens) (UniProt Q13131); conditions: at 0.1 µM
Sequence of 5'-AMP-activated protein kinase catalytic subunit alpha-1 (Homo sapiens) (Q13131 whole entry, looked up): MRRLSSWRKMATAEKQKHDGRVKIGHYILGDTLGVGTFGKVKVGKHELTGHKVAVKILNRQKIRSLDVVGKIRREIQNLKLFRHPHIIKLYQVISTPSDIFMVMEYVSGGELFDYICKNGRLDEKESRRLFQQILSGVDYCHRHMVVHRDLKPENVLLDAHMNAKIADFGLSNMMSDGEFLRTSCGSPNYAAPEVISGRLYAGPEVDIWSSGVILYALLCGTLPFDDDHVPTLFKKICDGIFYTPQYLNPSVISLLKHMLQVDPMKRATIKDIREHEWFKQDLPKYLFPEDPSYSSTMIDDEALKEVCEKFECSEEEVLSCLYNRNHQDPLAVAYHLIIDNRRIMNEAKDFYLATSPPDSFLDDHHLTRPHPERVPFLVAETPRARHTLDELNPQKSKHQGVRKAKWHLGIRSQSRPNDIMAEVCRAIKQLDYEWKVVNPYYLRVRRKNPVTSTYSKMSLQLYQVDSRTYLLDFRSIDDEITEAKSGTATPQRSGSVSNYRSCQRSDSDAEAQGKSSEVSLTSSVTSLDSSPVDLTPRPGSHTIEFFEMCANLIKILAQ

[19] = molecular target: 5'-AMP-activated protein kinase catalytic subunit alpha-1 (Homo sapiens) (UniProt Q13131); conditions: at 1 µM
[20] = molecular target: 5'-AMP-activated protein kinase catalytic subunit alpha-2 (Homo sapiens) (UniProt P54646); conditions: at 0.1 µM;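 further: mean inhibition measured on the AMPK complex of alpha2, beta1 and gamma1 subunits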

Sequence of Rho-associated protein kinase 2 (Homo sapiens) (O75116 whole entry, looked up): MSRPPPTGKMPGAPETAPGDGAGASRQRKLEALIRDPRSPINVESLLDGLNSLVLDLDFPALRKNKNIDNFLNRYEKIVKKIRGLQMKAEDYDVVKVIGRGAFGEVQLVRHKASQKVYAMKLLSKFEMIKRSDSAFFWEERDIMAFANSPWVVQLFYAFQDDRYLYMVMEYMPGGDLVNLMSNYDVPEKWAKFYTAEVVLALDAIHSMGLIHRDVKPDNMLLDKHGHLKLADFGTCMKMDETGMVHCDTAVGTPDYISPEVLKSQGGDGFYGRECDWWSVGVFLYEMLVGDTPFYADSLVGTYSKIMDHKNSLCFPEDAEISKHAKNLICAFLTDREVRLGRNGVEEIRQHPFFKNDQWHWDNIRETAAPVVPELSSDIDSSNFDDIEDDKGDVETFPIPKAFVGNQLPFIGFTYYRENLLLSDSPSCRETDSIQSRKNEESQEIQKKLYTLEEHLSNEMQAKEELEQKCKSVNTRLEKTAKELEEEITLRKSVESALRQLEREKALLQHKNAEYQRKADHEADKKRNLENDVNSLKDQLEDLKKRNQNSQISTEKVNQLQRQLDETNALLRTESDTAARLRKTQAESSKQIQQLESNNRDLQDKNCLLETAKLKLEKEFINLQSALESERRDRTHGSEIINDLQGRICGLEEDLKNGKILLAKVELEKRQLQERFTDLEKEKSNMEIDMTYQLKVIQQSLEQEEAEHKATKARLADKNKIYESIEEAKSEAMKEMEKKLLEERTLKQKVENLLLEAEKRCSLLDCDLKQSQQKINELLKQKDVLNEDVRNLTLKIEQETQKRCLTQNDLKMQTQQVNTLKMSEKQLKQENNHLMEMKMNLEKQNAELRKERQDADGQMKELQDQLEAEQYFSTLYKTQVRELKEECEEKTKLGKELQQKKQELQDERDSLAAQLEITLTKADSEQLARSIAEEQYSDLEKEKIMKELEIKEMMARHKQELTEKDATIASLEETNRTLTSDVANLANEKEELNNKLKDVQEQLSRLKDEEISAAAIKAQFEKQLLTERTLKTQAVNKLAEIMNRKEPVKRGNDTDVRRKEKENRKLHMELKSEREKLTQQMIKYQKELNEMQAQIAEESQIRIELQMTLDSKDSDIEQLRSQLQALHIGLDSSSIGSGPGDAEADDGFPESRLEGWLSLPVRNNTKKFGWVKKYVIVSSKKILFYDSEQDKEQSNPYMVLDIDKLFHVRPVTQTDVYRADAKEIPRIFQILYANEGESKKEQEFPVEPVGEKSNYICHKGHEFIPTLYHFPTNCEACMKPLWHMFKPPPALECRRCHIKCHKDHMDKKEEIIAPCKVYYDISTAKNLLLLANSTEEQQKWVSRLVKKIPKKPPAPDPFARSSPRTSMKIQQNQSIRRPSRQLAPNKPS

SMILES	inhibition [1]	inhibition [2]	inhibition [3]	inhibition [4]	inhibition [5]	inhibition [6]	inhibition [7]	inhibition [8]	inhibition [9]	inhibition [10]	inhibition [11]	inhibition [12]	inhibition [13]	inhibition [14]	inhibition [15]	inhibition [16]	inhibition [17]	inhibition [18]	inhibition [19]	inhibition [20]
COc1cc2ncn(-c3cc(O[C@@H](C)c4ccccc4Cl)c(C(N)=O)s3)c2cc1OC	3.27%	3.27%	5.4%	1.94%	4.51%	1.79%	5.13%	3.03%	6.66%	1.81%	6.8%	3.98%	4.72%	4.32%	3.95%	4.22%	7.31%	3.57%	10.6%	1.04%
Cc1nnc(-c2ccc(C)c(-c3ccc(C(=O)Nc4cccc(C#N)c4)cc3)c2)o1	0.62%	-0.03%	3.81%	1.66%	3.77%	1.23%	2.97%	0.46%	2.89%	0%	1.23%	0.29%	4.49%	-1.98%	0.76%	1.01%	3.55%	2.8%	2.03%	-0.06%
Cn1cc(C=C2C(=O)Nc3cccnc32)c2ccccc21	5.28%	2.47%	8.3%	0.08%	5.16%			1.73%	7.9%	2.64%	10.2%	1.6%	5.51%	-2.41%	1.75%	1.35%	0.63%	5.84%	14.8%	4.46%
CCc1cccc(NC(=O)Nc2ccc(Oc3ccc4nc(NC(=O)OC)[nH]c4c3)cc2)c1	18.3%	5.32%	8.2%	1.07%	1.59%	0.58%	0.96%	1.52%	1.5%	-0.02%	1.25%	0.38%	1.59%	3.74%	-0.81%	5.12%	3.61%	1.46%	0.41%	-5.13%
CN1CCC(C(=O)Nc2n[nH]c3nnc(-c4ccccc4)cc23)CC1	1.3%	3.27%	7.43%	2.04%	3.41%	1.58%	3.98%	2.42%	3.15%	0.86%	1.86%	3.01%	6.62%	4.36%	3.52%	2.89%	5.04%	5.95%	5.95%	4.12%
Fc1cccc(COc2ccc(Nc3ncnc4sc(-c5cccs5)cc34)cc2Cl)c1	2.28%	0.99%	1.7%	-0.29%	-0.48%	-1.22%	-0.28%	0.38%	1.25%	-0.01%	0.4%	1.05%	0.86%	0.37%	0.66%	0.04%	-0.58%	0.51%	0.48%	2.89%
CCn1c(-c2nonc2N)nc2cncc(C(=O)N3CC[C@H](N)C3)c21		74.9%	83.5%	44.6%	75.8%	31.3%	69.9%	18.3%	65.9%	6.13%	25%	7.33%	29.4%	6.54%	44.6%	19.6%	68.1%	4.01%	6.61%	4.72%
COc1cc2ncn(-c3cc(OCc4ccccc4C(F)(F)F)c(C(N)=O)s3)c2cc1OC	4.31%	3.56%	8.03%	0.65%	9.54%	-0.02%	11.1%	2.5%	8.42%	3.37%	23.6%	3.02%	1.49%	6.11%	0.81%	3.87%	1.64%	5.52%	19.1%	2.61%
Cc1cc(O)cc(C)c1/C=C/c1cncc(-c2nn[nH]n2)c1	1.86%	2.66%	2.33%	2.97%	1%	1.94%	1.24%	3.53%	3.85%	2.1%	0.92%	3.17%	2.09%	-1.45%	1.25%	1.96%	3.83%	3.54%	3.56%	3.69%
CCn1c(-c2nonc2N)nc2cnc(Oc3cccc(NC(=O)c4ccc(OCCN5CCOCC5)cc4)c3)cc21		90%	90.5%	26.1%	70.6%	12.2%	54.6%	15.6%	61%	2.18%	13.8%	7.56%	34.7%	15.7%	58.5%	36.3%	74.3%	2.28%	2.06%	2.76%
CCn1c(-c2nonc2N)nc2c(C#CC(C)(C)O)nc(OC[C@@H](N)c3ccccc3)cc21	37%	7.79%	45.9%	2.16%	21.4%	3.04%	26.8%	0.98%	12.9%	2.62%	17.5%	0.38%	3.01%	2.41%	10.3%	43.1%	60.4%	26.6%	66.9%	4.59%
CC(C)=Cc1cccc2c1/C(=N/Nc1ccc(S(N)(=O)=O)cc1)C(=O)N2	10.1%	3.96%	20.5%	2.45%	12.4%	1.53%	8.42%	2.5%	16.4%	1.61%	13.6%	0.34%	5.74%	-2.99%	3.04%	0.02%	0.72%	13.9%	56.6%	3.74%
CNC(=O)c1cncc(/C=C/c2c(Cl)cccc2Cl)c1	1.88%	0.61%	1.93%	1.04%	4.53%	0.14%	1.94%	1.97%	2.54%	0.73%	1.63%	-0.87%	-0.45%	0.49%	0.48%	1.43%	2.18%	2.85%	3.59%	6.15%
CS(=O)(=O)CCN(CC#N)Cc1ccc(-c2ccc3ncnc(Nc4ccc(OCc5cccc(F)c5)c(Cl)c4)c3c2)o1	1.43%	0.1%	0.19%	-0.47%	-0.29%	-1.25%	-1.73%	0.79%	0.34%	-0.25%	-0.88%	3.63%	0.86%	1.72%	-1.45%	0.78%	3.35%	3.45%	0.16%	3.89%
